Data on 36 sequences can be found in publication PMC5892938, “SARNAclust: Semi-automatic detection of RNA protein binding motifs from immunoprecipitation data”.

Over roughly 11,000 sequences, “log2 fold change” has its median near 0.00022; the highest 2% begin near 0.34. The list shows a part of the results.

The test deals with GST-SBP-SLBP (stem-loop binding protein) (Homo sapiens, UniProt Q14493 1-270). Briefly: targeted RNA Bind-n-Seq; RBNS binding buffer: 25 mM Tris pH 7.5, 150 mM KCl, 3 mM MgCl2, 0.1% Tween, 0.5 mg/mL BSA, 1 mM DTT; 27 nM protein, 750 pM RNA pool; temperature not stated; high values mean tight binding. The following applies: protein: recombinant; tags: N-terminal GST and SBP (pGEX6P1-SBP); structured_RNA. In outline:
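The GST-SBP-tagged protein was expressed in Rosetta(DE3) pLysS E. coli, glutathione-purified and incubated at 27 nM with 750 pM of a designed, T7-transcribed RNA oligo pool in RBNS binding buffer. Bound RNA was reverse transcribed with a 10-nucleotide barcoded primer, PCR-amplified and sequenced on a MiSeq with 200-cycle paired-end reads. Reads were joined with FLASH, aligned with HISAT2 and collapsed by barcode. The binding signal is the DEseq log2 fold change of read counts per sequence.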
On to “GGUCACGUCUCAAUCAACUCUAAAGAGGGGGGGAAAACCCCUUUGCCCUCACUAUCAACAGCUCGCAGUCAAG”, for which the binding signal turned out to be 0.331 ± 0.434 log2 fold change.
The value for “GGUCACGUCUCAAUCAACUCCAUAGAGGGGGGGAAAACCCCUUUACCCUCACACUCAACAGCUCGCAGUCAAG” was 0.698 ± 0.433 log2 fold change.
Consider “GGUCACGUCUCAAUCAACUCAAUAGAGGGGGGGAAAACCCCUUUACCCUCCAUAUCAACAGCUCGCAGUCAAG”, for which the binding signal was found to be 0.379 ± 0.407 log2 fold change.
In the case of “GGUCACGUCUCAAUCAACUCCAUAGAGGGGGGGAAAACCCCUUUACCCUCACAUUCAACAGCUCGCAGUCAAG”, the binding signal came to 0.32 ± 0.406 log2 fold change.
Take “GGUCACGUCUCAAUCAACUCAAUAGAGGGGGGGAAAACCCCUUUACCCUCCACCUCAACAGCUCGCAGUCAAG”: the binding signal is 0.349 ± 0.417 log2 fold change.
As for “GGUCACGUCUCAAUCAACUCACAAGAGGGGGGGAAAACCCCUUUACCCUCGAUAUCAACAGCUCGCAGUCAAG”, the figure is 0.383 ± 0.425 log2 fold change; as for “GGUCACGUCUCAAUCAACUCCUCAGAGGGGGGGAAAACCCCUUUACCCUCCACCUCAACAGCUCGCAGUCAAG”, 0.326 ± 0.442 log2 fold change; as for “GGUCACGUCUCAAUCAACUCAAUAGAGGGGGGGAAAACCCCUUUACCCUCGAUAUCAACAGCUCGCAGUCAAG”, 0.435 ± 0.406 log2 fold change.
For “GGUCACGUCUCAAUCAACUCUUUAGAGGGGGGGAAAACCCCUUUACCCUCGAUAUCAACAGCUCGCAGUCAAG”, the binding signal came to 0.336 ± 0.435 log2 fold change.
Turning to “GGUCACGUCUCAAUCAACUCCCCAGAGGGGGGGAAAACCCCUUUACCCUCCAUAUCAACAGCUCGCAGUCAAG”, the binding signal worked out at 0.573 ± 0.413 log2 fold change.
For the sequence “GGUCACGUCUCAAUCAACUCCCCAGAGGGGGGGAAAACCCCUUUACCCUCCAUCUCAACAGCUCGCAGUCAAG”, the binding signal turned out to be 0.313 ± 0.439 log2 fold change.
With “GGUCACGUCUCAAUCAACUCAAACGAGGGGGGGAAAACCCCUUUACCCUCAACUUCAACAGCUCGCAGUCAAG”, the binding signal was 0.35 ± 0.421 log2 fold change.
For the sequence “GGUCACGUCUCAAUCAACUCUCACGAGGGGGGGAAAACCCCUUUACCCUCAACUUCAACAGCUCGCAGUCAAG”, the binding signal came to 0.363 ± 0.418 log2 fold change.
On to “GGUCACGUCUCAAUCAACUCAAACGAGGGGGGGAAAACCCCUUUACCCUCAUUCUCAACAGCUCGCAGUCAAG”, for which the binding signal came out at 0.326 ± 0.393 log2 fold change.
For “GGUCACGUCUCAAUCAACUCUUACGAGGGGGGGAAAACCCCUUUACCCUCACACUCAACAGCUCGCAGUCAAG”, the binding signal stood at 0.321 ± 0.386 log2 fold change.
The value for “GGUCACGUCUCAAUCAACUCUCACGAGGGGGGGAAAACCCCUUUACCCUCUUACUCAACAGCUCGCAGUCAAG” was 0.346 ± 0.439 log2 fold change; that for “GGUCACGUCUCAAUCAACUCUUACGAGGGGGGGAAAACCCCUUUACCCUCUUCUUCAACAGCUCGCAGUCAAG” was 0.477 ± 0.42 log2 fold change; that for “GGUCACGUCUCAAUCAACUCUAACGAGGGGGGGAAAACCCCUUUACCCUCUAUAUCAACAGCUCGCAGUCAAG” was 0.308 ± 0.434 log2 fold change.
“GGUCACGUCUCAAUCAACUCUAACGAGGGGGGGAAAACCCCUUUACCCUCAACUUCAACAGCUCGCAGUCAAG”: the binding signal was 0.426 ± 0.419 log2 fold change.
As to “GGUCACGUCUCAAUCAACUCCUUCGAGGGGGGGAAAACCCCUUUACCCUCACAAUCAACAGCUCGCAGUCAAG”, the binding signal came to 0.304 ± 0.425 log2 fold change.
Take “GGUCACGUCUCAAUCAACUCCUUCGAGGGGGGGAAAACCCCUUUACCCUCACCUUCAACAGCUCGCAGUCAAG”: the binding signal was 0.36 ± 0.426 log2 fold change.
The value for “GGUCACGUCUCAAUCAACUCUUCGGAGGGGGGGAAAACCCCUUUACCCUCAAUCUCAACAGCUCGCAGUCAAG” was 0.453 ± 0.428 log2 fold change; that for “GGUCACGUCUCAAUCAACUCCUUCGAGGGGGGGAAAACCCCUUUACCCUCUUAAUCAACAGCUCGCAGUCAAG” was 0.305 ± 0.422 log2 fold change; that for “GGUCACGUCUCAAUCAACUCUUUCGAGGGGGGGAAAACCCCUUUACCCUCAUACUCAACAGCUCGCAGUCAAG” was 0.524 ± 0.429 log2 fold change.
Turning to “GGUCACGUCUCAAUCAACUCAACGGAGGGGGGGAAAACCCCUUUACCCUCAACAUCAACAGCUCGCAGUCAAG”, the binding signal came to 0.308 ± 0.444 log2 fold change.
Regarding “GGUCACGUCUCAAUCAACUCUUUCGAGGGGGGGAAAACCCCUUUACCCUCAUAAUCAACAGCUCGCAGUCAAG”, the binding signal amounted to 0.336 ± 0.429 log2 fold change.
For the sequence “GGUCACGUCUCAAUCAACUCCUUCGAGGGGGGGAAAACCCCUUUACCCUCUUCAUCAACAGCUCGCAGUCAAG”, the binding signal came out at 0.429 ± 0.434 log2 fold change.
Regarding “GGUCACGUCUCAAUCAACUCAAUCGAGGGGGGGAAAACCCCUUUACCCUCACCUUCAACAGCUCGCAGUCAAG”, the binding signal stood at 0.499 ± 0.434 log2 fold change.
For the sequence “GGUCACGUCUCAAUCAACUCAACUUCCAGGGAAAACCCUGGUAUACUCAACAGCUCGCAGUCAAG”, the binding signal turned out to be 0.373 ± 0.293 log2 fold change.
Regarding “GGUCACGUCUCAAUCAACUCAAUUUCCAGGGAAAGCCCUGGUAUACUCAACAGCUCGCAGUCAAG”, the binding signal was 0.343 ± 0.255 log2 fold change.
As for “GGUCACGUCUCAAUCAACUCAACUCCCAGGGAAAGCCCUGGUAUACUCAACAGCUCGCAGUCAAG”, the figure is 0.301 ± 0.289 log2 fold change.
As for “GGUCACGUCUCAAUCAACUCUACUUCCAGGGAAACCCCUGGUAUACUCAACAGCUCGCAGUCAAG”, the binding signal was determined as 0.362 ± 0.285 log2 fold change.
For the sequence “GGUCACGUCUCAAUCAACUCUCUAGAGGGGGGGAAAACCCCUUUACCCUCACUUUCAACAGCUCGCAGUCAAG”, the binding signal came out at 0.308 ± 0.399 log2 fold change.
As to “GGUCACGUCUCAAUCAACUCGCAAGAGGGGGGGAAAACCCCUUUACCCUCAAAUUCAACAGCUCGCAGUCAAG”, the binding signal stood at 0.308 ± 0.444 log2 fold change.
As for “GGUCACGUCUCAAUCAACUCACUAGAGGGGGGGAAAACCCCUUUACCCUCAAUUUCAACAGCUCGCAGUCAAG”, the binding signal came out at 0.352 ± 0.409 log2 fold change.
“GGUCACGUCUCAAUCAACUCGCAAGAGGGGGGGAAAACCCCUUUACCCUCAAUUUCAACAGCUCGCAGUCAAG”: the binding signal was 0.343 ± 0.444 log2 fold change.
